An excerpt weighted towards active compounds, which were near 8.8% of everything screened.
KB-3-1 tox – kills parental KB-3-1 adenocarcinoma cells; KB-3-1 viability, CellTiter-Glo ATP luminescence, 72 h; Potency, µM (doses to about 46.1 µM), most hits filed as cytotoxic; 1.4% of 400,000 active; also: nearly all actives have a fitted effect of over 60% in size
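Cytotoxicity in the drug-sensitive parental line KB-3-1 was scored as loss of CellTiter-Glo luminescence following 72 h incubation with compound. Values come from curve fitting of normalized concentration-response data.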
HT1080NT lethal – kills 2HG-producing HT-1080-NT fibrosarcoma cells; 1.6% of 360,000 active; Potency, µM (highest dose often 46.1 µM), actives largely listed as cytotoxic; HT-1080-NT fibrosarcoma viability, CellTiter-Glo ATP luminescence, 48 h;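 also: NT is the 2HG producing partner of a matched IDH1 knockdown line; nearly all actives have a fitted effect of over 55% in size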
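Compounds were tested in concentration-response format on HT-1080-NT cells for 48 hours at 37 degrees C. Cell viability came from CellTiter-Glo luminescence; curves were classified by r2, response magnitude and activity.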
IL-1B inflam inh – inhibitors of inflammasome signaling (IL-1 beta secretion); activity change, % at 57.5 µM; AID 743279; 4.7% of 360,000 active; THP-1 LPS/ATP IL-1B secretion, AlphaLISA, 16 h; stronger effect = lower value; in the data active = activity change below about -50%; inconclusive = mostly about -30% to -49%
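THP-1 cells pretreated 1 hr with compounds (up to 57.5 uM final), then stimulated with LPS (250 ng/mL final) plus ATP (1.25 mM final); secreted IL-1B measured by AlphaLISA after 16 hr, decreased signal indicating inhibition.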
HT1080 IDH1KD tx – HT-1080 IDH1 knockdown cell toxicity (counter line). 2% of 360,000 active. Potency, µM (top dose mostly 46.1 µM), usual class: cytotoxic. HT-1080 IDH1 knockdown viability, ATP luminescence, 48 h
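After a 2 h attachment period, IDH1KD HT-1080 cells took pin-transferred compound for 48 h at 37 °C; ATP-based luminescence after 10 min room-temperature reagent incubation reported viability.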
KB-V1 MDR tox – KB-V1 MDR subline cytotoxicity; KB-V1 MDR cells viability, CellTiter-Glo, 72 h; Potency, µM (titrated, usually from 46.1 µM), actives largely listed as cytotoxic; 3.4% of 400,000 active; AID 1347076; also: nearly all actives have a fitted effect of over 60% in size
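qHTS viability screen in drug-selected KB-V1 MDR cells: 72 h compound treatment at 37 degrees C, ATP luminescence end point.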
Each line names hits and unclear results; the compound was inactive in the other large screens; ! = not confirmed by another sample. Unless noted, calls follow the shape of the dose curve; as a rule, active = well fitted curve in the direction sought with a large enough effect; inconclusive = small, poorly fitted or top-dose-only effect, or another doubt; inactive = no such curve, though single readings can be large; an effect the other way counts as inactive or inconclusive.

CC(=O)C1=CCC(c2ccc(Cl)cc2)N(S(=O)(=O)c2ccccc2C)C1 (stereo not drawn)	HT1080NT lethal inconclusive, HT1080 IDH1KD tx 16.4µM, KB-V1 MDR tox inconclusive
CN(C(=O)CN1CCN(c2cc(-c3cccc4oc5ccccc5c34)ncn2)CC1)c1ccccc1	none
Clc1ccc(/C=C/c2ncc[nH]2)c(Cl)c1	none
CC(=O)Oc1c(-c2ccco2)oc2ccccc2c1=O	HT1080NT lethal inconclusive, IL-1B inflam inh -81.9, HT1080 IDH1KD tx inconclusive, KB-V1 MDR tox inconclusive
COc1ccc(/C=C(/C(=O)c2cccs2)N2C=CC=CC2=C(C#N)C#N)cc1	HT1080NT lethal inconclusive, IL-1B inflam inh -95, HT1080 IDH1KD tx inconclusive
CC1CCCN(CCCNC(=O)c2ccc3c(c2)N(Cc2ccccc2F)C(=O)c2ccccc2S3(=O)=O)C1 (stereo not drawn)	KB-3-1 tox inconclusive, HT1080NT lethal 26µM, IL-1B inflam inh -65, HT1080 IDH1KD tx inconclusive
CN(C)S(=O)(=O)Oc1cccc(C(=O)Nc2ccc(Cl)cc2)c1	KB-3-1 tox 9.2µM, IL-1B inflam inh -62.9, HT1080 IDH1KD tx inconclusive
CCN(CC)C(=O)COc1c(-c2ccco2)oc2ccccc2c1=O	none
COc1ccc(N2CCN(C(=O)CSc3nnc4n3C(C)(C)Cc3ccccc3-4)CC2)cc1	KB-3-1 tox inconclusive, KB-V1 MDR tox 5.2µM
CC[C@@]1(c2ccccc2)C(=O)N(C(=O)OC)N1C(=O)OC	IL-1B inflam inh inconclusive
Cc1[nH]nc(C(=O)NN=Cc2ccccc2Cl)c1N=NN(C)C	HT1080NT lethal 21µM, HT1080 IDH1KD tx 23µM
O=C(Nc1cccnc1)c1cccc(S(=O)(=O)N2CCc3ccccc32)c1	KB-3-1 tox inconclusive, KB-V1 MDR tox 10µM
O=C(/C=C/c1ccco1)N1CCC(Cc2ccccc2)CC1	IL-1B inflam inh -67
O=S(=O)(c1ccc(F)c(F)c1)N1CCN(CCc2ccccc2)CC1	none
CCN(CC)Cc1c(C(=O)N/N=C/c2cccs2)nnn1-c1nonc1N	none
CCOC(=O)c1c(C)c(C(=O)NCCOC)c(C)n1CC	none
O=c1[nH]c(CS(=O)(=O)c2ccccc2)nc2ccccc12	none
CS(=O)(=O)N(CCC#N)Cc1ccc(/C=C2\C(=O)Nc3ccccc32)o1	IL-1B inflam inh -78
Cn1c(-c2ccccc2)cnc1SCC(=O)N1CCCCC1	none
CCN(CC)S(=O)(=O)c1ccc(N2CCCC2)c(NC(=O)c2c(-c3ccccc3)noc2C)c1	none
CN(C)c1ccc(/C=C/c2cc(N(C)C)nc3ccccc23)cc1	KB-3-1 tox 0.58µM, KB-V1 MDR tox 1.8µM (no result: HT1080NT lethal, IL-1B inflam inh, HT1080 IDH1KD tx)
O=C(N=C1SC2CS(=O)(=O)CC2N1c1ccccc1Cl)C1CCCO1 (stereo not drawn)	none
COc1ccc(OC)c(S(=O)(=O)Nc2ccc3oc4c(c3c2)C(=O)CCC4)c1	KB-V1 MDR tox 23µM
O=C(/C=C/c1ccc(-c2ccccc2)o1)c1ccccc1	IL-1B inflam inh -99
O=C(c1cccc(S(=O)(=O)N2CCc3ccccc3C2)c1)N1CCN(c2ccccc2)CC1	KB-V1 MDR tox inconclusive
OC(CNCc1ccncc1)c1ccccc1 (stereo not drawn)	none
Cc1sc(C(C2C(=O)CC(C)(C)CC2=O)C2C(=O)CC(C)(C)CC2=O)cc1[N+](=O)[O-]	IL-1B inflam inh -94
O=C(c1ccco1)N(CCCN1CCOCC1)c1nc(-c2ccc(F)cc2)cs1	HT1080NT lethal inconclusive, IL-1B inflam inh -88, HT1080 IDH1KD tx inconclusive, KB-V1 MDR tox inconclusive
CN(C)c1ccc(C(=O)N2CCN(c3cc(C(F)(F)F)nc4ccccc34)CC2)cc1	IL-1B inflam inh -55
O=C(N/C=N/OCc1ccc(Cl)cc1Cl)NOCc1c(Cl)cccc1Cl	HT1080NT lethal 16µM, HT1080 IDH1KD tx 16µM, KB-V1 MDR tox inconclusive
Cc1nn(C)c(C(=O)Nc2ccn(C34CC5CC(CC(C5)C3)C4)n2)c1[N+](=O)[O-]	none
O=S(=O)(NCc1ccccc1)c1ccc(-c2cnc(C3CC3)o2)cc1	KB-3-1 tox 18µM!, HT1080NT lethal inconclusive, HT1080 IDH1KD tx inconclusive, KB-V1 MDR tox 15µM!
CCOCCCNCc1ccc(OCc2ccccc2C)c(OC)c1	KB-3-1 tox inconclusive
COc1ccc2cc3cc(C(=O)NCCCN4CCOCC4)oc3nc2c1	KB-3-1 tox inconclusive
Cc1cccc(C)c1NC(=O)C1(C)CSCC(=O)N1Cc1ccco1 (stereo not drawn)	none
CC1=C(C#N)C(=O)NC(=O)/C1=C/c1ccc(-c2ccc(S(N)(=O)=O)cc2)o1	KB-V1 MDR tox inconclusive
O=S(=O)(c1cccc(F)c1)N1CCN(Cc2cc3c(cc2Br)OCCO3)CC1	HT1080 IDH1KD tx inconclusive
COc1ccc(C(=O)C2CCCN(C(=O)/C=C/c3cnc[nH]3)C2)c(C)c1 (stereo not drawn)	none
O=C(CCOc1ccccc1)N1CCN(S(=O)(=O)c2cccs2)CC1	none
OC(CNCC1COc2ccccc2O1)COCc1cccs1 (stereo not drawn)	KB-3-1 tox inconclusive, KB-V1 MDR tox 20.6µM
Clc1ccc(-c2nnc(NCCN3CCCC3)c3ccccc23)cc1	IL-1B inflam inh inconclusive
CCc1ccc(NC(=S)N(CCN2CCOCC2)Cc2ccccc2F)cc1	KB-V1 MDR tox inconclusive
CCOc1ccccc1CNS(=O)(=O)c1ccc(-c2cnc(C3CC3)o2)cc1	KB-3-1 tox 1.2µM, HT1080NT lethal 7.3µM, HT1080 IDH1KD tx 1.2µM, KB-V1 MDR tox 1.5µM!
Cc1ccc(C(C)C)c(OCC(=O)Nc2ccccc2N2CCN(C)CC2)c1	KB-3-1 tox inconclusive, HT1080NT lethal inconclusive, IL-1B inflam inh -59, HT1080 IDH1KD tx inconclusive, KB-V1 MDR tox inconclusive
COC(=O)[C@@]12C[C@@H](CC(=O)NCc3ccccc3)C(=O)N(Cc3ccccc3)C1=CCC(C)(C)C2	KB-3-1 tox inconclusive, HT1080NT lethal inconclusive, IL-1B inflam inh -60, KB-V1 MDR tox 21µM
COc1ccc(S(=O)(=O)NCc2ccccn2)cc1NC(=O)c1ccc(C)cc1	KB-3-1 tox 9.2µM, HT1080NT lethal 5.8µM, HT1080 IDH1KD tx 13µM, KB-V1 MDR tox inconclusive
Cc1ccc(-c2noc(CCC(=O)N3CCCc4ccccc43)n2)cc1	KB-V1 MDR tox 23µM
Cc1ccccc1CN1CCCN(CC(=O)Nc2ccc3c(c2)OCCO3)S1(=O)=O	none (no result: HT1080NT lethal, IL-1B inflam inh, HT1080 IDH1KD tx)
COc1ccc(COC(=O)C2=C(C)NC(=O)CC2c2cccc(Cl)c2Cl)cc1 (stereo not drawn)	none (no result: HT1080NT lethal, IL-1B inflam inh, HT1080 IDH1KD tx)
